Consider 17 compounds from PubChem BioAssay.

Test [1] relates to Human papillomavirus type 1a protein E7 (residues 44-93). The experiment in a line: HPV1a E7 fragment binders on microarrays, primary screen, biochemical, small-molecule microarray, residues 44-93, 635 nm fluorescence (AID 1108).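 Further: E7 fragment applied at 1 µg/mL in TBST for 1 h at 4 C; score combines spot fluorescence with its signal to noise ratio.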 To be noted: small-molecule microarray binding, fluorescence 635 nm; higher = more signal.
Test [2] is described as follows: modulators of HCV replicon luciferase signal, primary screen, HCV replication inhibitor project, Huh7 cells, luciferase reporter (AID 1109).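 Further: huh7 hepatoma cells harbouring a luciferase neomycin HCV replicon reporter; luciferase luminescence as measure of HCV replicon replication; test concentration not given here.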 Particulars: 48 h, higher = more signal.
The target of test [3] is Left-right determination factor 2 (Homo sapiens) (UniProt O00292). The experiment in a line: LEFTY2 binders on small-molecule microarrays, primary screen, biochemical, small-molecule microarray, 635 nm fluorescence scan (AID 1110). To be noted: LEFTY2 binding, higher = more signal.
Test [4] addresses Calmodulin-1 (Homo sapiens) (UniProt P0DP23). The experiment in a line: CALM1 binders on microarrays, EGTA buffer, profiling panel, biochemical, small-molecule microarray, Cy5-labelled CALM1 (AID 1111).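 Further: labelled calmodulin applied in Tris saline Tween buffer holding calcium plus EGTA and DTT.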 To be noted: Cy5-CALM1 binding fluorescence, higher = more signal.
The target is the same in test [5]. The test can be described thus: calcium-bound CALM1 binders on microarrays, profiling panel, artefact control for SMM control-protein annotation, biochemical, small-molecule microarray, Cy5-labelled CALM1, plus calcium (AID 1112).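 Further: score merges spot fluorescence with signal to noise from triplicate slides.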 To be noted: Cy5-CALM1 binding fluorescence, higher = more signal.
Test [6] in a line: small-molecule microarray binders of probe aWnt5a, primary screen, biochemical, biotinylated probe, 635/667 nm fluorescence (AID 1113).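 Further: score merges 667 nm fluorescence intensity with signal-to-noise per printed feature.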 Particulars: higher = more signal.
A short description of test [7]: small-molecule microarray binders of probe aShh, primary screen, biochemical, biotinylated probe, 635/667 nm fluorescence (AID 1114).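 Further: probe is biotin-labelled aShh protein from a stem cell growth factor screen; measures binding of labelled protein to compounds printed on the slide; score merges feature fluorescence at 667 nm with signal-to-noise.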 To be noted: higher = more signal.
Test [8] in a line: small-molecule microarray binders of probe aNog, primary screen, biochemical, biotinylated probe, 635/667 nm fluorescence (AID 1115).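 Further: probe is biotinylated aNog protein used at 0.15 µg/mL for 1 h at 4 C; z-score combines 667 nm fluorescence of each spot with its signal to noise.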 To be noted: higher = more signal.
For test [9], the target named is Torsin-1A-interacting protein 1 (Homo sapiens) (UniProt Q5JTV8). The experiment in a line: LAP1 binders from COS7 cell lysate, primary screen, small-molecule microarray, 635/667 nm fluorescence (AID 1116). To be noted: COS7-hLAP1 lysate binding, 635 nm fluorescence, higher = more signal.
In test [10] the target is Alpha-bungarotoxin (Bungarus multicinctus) (UniProt P60615). The experiment in a line: alpha-bungarotoxin binders on microarray, profiling panel, artefact control for SMM control protein annotation, biochemical, small-molecule microarray, Alexa647 label, 635/667 nm fluorescence (AID 1117). To be noted: alpha-BTX-A647 binding fluorescence, higher = more signal.
Chain of Alpha-bungarotoxin (Bungarus multicinctus) (P60615 whole entry, looked up): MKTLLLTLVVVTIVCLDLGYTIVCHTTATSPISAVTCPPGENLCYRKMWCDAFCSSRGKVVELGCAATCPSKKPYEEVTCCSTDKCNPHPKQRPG

Chain of Torsin-1A-interacting protein 1 (Homo sapiens) (Q5JTV8 whole entry, looked up): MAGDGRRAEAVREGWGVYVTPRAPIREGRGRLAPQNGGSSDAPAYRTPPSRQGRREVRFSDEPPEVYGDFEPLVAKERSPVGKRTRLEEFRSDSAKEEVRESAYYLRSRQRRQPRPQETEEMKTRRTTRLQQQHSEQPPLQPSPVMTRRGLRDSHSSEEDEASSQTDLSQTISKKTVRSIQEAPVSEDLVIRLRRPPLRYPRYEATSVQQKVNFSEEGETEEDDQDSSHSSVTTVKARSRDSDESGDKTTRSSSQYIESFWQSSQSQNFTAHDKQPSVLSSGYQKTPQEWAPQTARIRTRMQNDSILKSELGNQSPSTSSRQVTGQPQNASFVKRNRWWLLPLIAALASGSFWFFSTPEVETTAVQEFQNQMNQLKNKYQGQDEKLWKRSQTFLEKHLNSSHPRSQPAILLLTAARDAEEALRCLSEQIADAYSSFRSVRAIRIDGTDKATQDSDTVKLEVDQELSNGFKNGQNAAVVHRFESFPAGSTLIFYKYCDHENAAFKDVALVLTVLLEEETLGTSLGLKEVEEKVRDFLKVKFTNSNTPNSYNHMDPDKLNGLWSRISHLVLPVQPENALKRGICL
Chain of Left-right determination factor 2 (Homo sapiens) (O00292 whole entry, looked up): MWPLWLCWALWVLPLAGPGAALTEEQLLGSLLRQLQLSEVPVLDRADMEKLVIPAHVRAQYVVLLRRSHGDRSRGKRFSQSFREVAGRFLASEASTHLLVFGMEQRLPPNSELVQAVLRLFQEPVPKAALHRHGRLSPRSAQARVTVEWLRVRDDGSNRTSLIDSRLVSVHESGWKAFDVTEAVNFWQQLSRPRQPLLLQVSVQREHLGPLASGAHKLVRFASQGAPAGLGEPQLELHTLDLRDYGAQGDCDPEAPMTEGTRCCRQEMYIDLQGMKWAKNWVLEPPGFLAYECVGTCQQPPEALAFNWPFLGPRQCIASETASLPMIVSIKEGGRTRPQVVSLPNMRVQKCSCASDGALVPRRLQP

In the case of `[N-]=[N+]=Nc1ccccc1[C@H]1OC(c2ccc(OCCCO)cc2)=N[C@@]1(Cc1ccccc1)C(=O)O`, the composite z-score in [1] is 1.46; in test [3] it was -0.271; in test [4], 0.577; in test [5], -0.0461; in test [6], 0.0375; in test [7], 0.483. Further, the composite z-score in test [8] was -0.0277; in [9], 0.826; in test [10], 2.07. The compound further gave a z-score in [2] of 1.09.
`O=C(NCC(F)(F)F)[C@@H]1c2ccccc2C(=O)N(C2CCCCC2)[C@H]1c1ccc(CO)cc1`: the composite z-score in [1] is 0.268; in test [3], -0.382; in test [4], 0.218; in test [5] it was -0.403; in test [6], -0.172; in test [7] it was -0.138. Besides, the composite z-score is -0.342 in [8], -0.257 in test [9] and 1.43 in test [10]. The z-score in [2] is -1.7.
As for `C=CCOC(=O)[C@H]1[C@@H]2C(=O)O[C@@H](c3ccccc3)[C@@H](c3ccccc3)N2[C@@H](c2ccc(OCCOC(=O)[C@H]3C[C@H]4C(=O)N5CCC[C@H]5C(=O)N4[C@H]3c3ccc(O)cc3)cc2)[C@]12C(=O)Nc1ccc(I)cc12`, the composite z-score was 1.48 in test [1]; 1.52 in test [3]; 1.22 in [4]; 1.41 in [5]; 0.547 in test [6]; 2.8 in [7]. In addition, the composite z-score amounted to 2.82 in test [8], 2.74 in [9] and 2.81 in test [10]. Also, in test [2], the z-score is 0.56.
In the case of `COC(=O)[C@@]1(Cc2ccc(F)cc2)[C@H]2c3cc(C(=O)N4CCCC4)n(Cc4cc(C)n(C)n4)c3C[C@H]2CN1C(=O)c1ccccc1`, the composite z-score was 0.95 in test [1]; -0.857 in test [3]; 2.36 in test [4]; 1.38 in test [5]; 0.143 in test [6]; 0.356 in test [7]. For the same compound, the composite z-score in test [8] was 2.16; in [9] it was 3.13; in [10] it was 0.251. This compound also registered a z-score in test [2] of -1.17.
Consider `O=C1NC(=O)C2C1C=CC(C(O)C(c1ccccc1)c1ccccc1)N2Nc1ccc(Cl)cc1Cl` (stereo not given), for which the composite z-score in test [1] is 1.36; in test [3], -0.5; in test [4], 1.81; in [5] it was 0.625; in [6], 0.065; in [7], 0.234. For the same compound, the composite z-score in test [8] was 1.41; in test [9], 0.343; in test [10], 0.503. Further, the z-score in test [2] was -1.75.
`CCCCC=C[C@@H](NC(=O)Oc1cccc(C(F)(F)F)c1)c1ccccc1`: the composite z-score in test [1] is 1.18; in [3], -0.143; in test [4], 1.85; in [5], 1.11; in [6], 1.04; in test [7], 1.97. Also, the composite z-score is 0.59 in test [8], 0.503 in test [9] and 1.62 in [10]. Besides, the z-score in [2] was -1.07.
Take `CC(C)(C)OC(=O)CC[C@]1(C(=O)O)N=C(c2ccc(OCCCO)cc2)O[C@H]1c1ccccc1N=[N+]=[N-]`: the composite z-score in [1] came to 0.148; in test [3], 0.101; in [4], 1.84; in [5] it was 0.465; in test [6], 0.38; in test [7], 0.699. Further, the composite z-score in test [8] is 2.34; in test [9], 1.41; in test [10], 1.42. Also, in [2], the z-score came to 2.27.
On to `CC(C)C[C@@H]1NC(=O)[C@@H]2C[C@H](C(=O)NCCCCCN)[C@H](c3cccc(OCCO)c3)N2C1=O`, for which the composite z-score in test [1] was 0.828; in test [3], 0.197; in test [4], 1.36; in test [5], 0.615; in [6], -0.0896; in [7], -0.153. Moreover, the figures for the composite z-score in test [8], in [9] and in test [10] were -0.282, 1.36 and 0.417, respectively. In test [2], the z-score was -0.352.
For the compound `CCCC[C@@H]1C[C@H]1[C@@H](NC(=O)c1ccco1)c1ccc(C(=O)OC)cc1`, the composite z-score was 0.0703 in test [1]; -0.423 in [3]; 0.0927 in test [4]; 0.555 in test [5]; -0.027 in test [6]; -0.217 in test [7]. The composite z-score in test [8] is -0.261; in test [9], -0.392; in [10], -0.335. This compound also returned a z-score in test [2] of -1.07.
For `CCOC(=O)C[C@H]1[C@H](OC(=O)c2ccc(C(=O)c3ccccc3)cc2)[C@@H](NC(=O)c2ccc(-c3ccccc3)cc2)c2cc(OCCCO)ccc2N1C(=O)c1ccccc1`, the composite z-score was 1.3 in test [1]; 0.342 in test [3]; 0.228 in [4]; -0.119 in [5]; 0.193 in [6]; -0.0709 in test [7]. The results for the composite z-score in test [8], in test [9] and in test [10] were -0.632, 0.191 and 0.706, respectively. The compound further yielded a z-score in test [2] of -1.1.
For `COc1cc(OC)c(C(O)C2C=CC3C(=O)NC(=O)C3N2Nc2ccc(Cl)cc2Cl)cc1Br` (stereo not given), the composite z-score in test [1] was 1.09; in test [3] it was -0.75; in test [4], 2.09; in test [5], 0.436; in test [6] it was -0.0685; in [7], 0.0875. In addition, the composite z-score in test [8] came out at 1.61; in test [9], 1.38; in test [10] it was 1.27. In addition, the z-score in test [2] is -1.66.
As for `C=C(COC)/C(=C/C[C@@H](OC(C)=O)c1ccc(OCCO)cc1)c1cc(C(=O)OC)ccc1OC`, the composite z-score in test [1] was 1.35; in test [3], 0.417; in test [4], -0.107; in test [5], -0.878; in [6], 0.0618; in test [7], 0.23. Also, the composite z-score in test [8] is -0.354; in [9], 0.864; in test [10], 0.472. This compound gave a z-score in test [2] of -1.51.
Turning to `O=C1[C@H]2C=C(Br)[C@H](C[C@@H]2c2ccccc2)[C@@]12CO2`, the composite z-score was 0.235 in test [1]; 1.02 in [3]; -0.428 in test [4]; -0.441 in test [5]; -0.152 in test [6]; -0.414 in [7]. The results for the composite z-score in test [8], in test [9] and in test [10] were -0.461, 0.0974 and 0.0148, respectively. In [2], this compound gave a z-score of -3.33.
For the compound `C=CCOC(=O)[C@H]1[C@@H]2C(=O)O[C@@H](c3ccccc3)[C@@H](c3ccccc3)N2[C@@H](c2ccc(OCCOC(=O)[C@H]3C[C@H]4C(=O)N[C@@H](CC(C)C)C(=O)N4[C@H]3c3ccc(O)cc3)cc2)[C@]12C(=O)Nc1ccc(I)cc12`, the composite z-score is 1.41 in test [1]; 0.644 in test [3]; 0.321 in [4]; -0.388 in test [5]; 0.0597 in [6]; 0.0469 in [7]. The composite z-score in test [8] was 0.13; in test [9], 1.78; in test [10] it was 1.82. In test [2], this compound showed a z-score of -0.86.
With `CCOC(=O)C=Cc1cc([N+](=O)[O-])ccc1O`, the composite z-score in test [1] was 0.0311; in test [3] it was -0.609; in [4] it was -0.211; in test [5], -0.5; in test [6] it was -0.124; in [7], 0.173. The composite z-score in [8] is -0.377; in test [9] it was 0.106; in [10], -0.234. For the same compound, the z-score in test [2] was -1.47.
As to `COc1ccc(CCNC(=O)[C@@H]2c3ccccc3C(=O)N(C3Cc4ccccc4C3)[C@H]2c2ccc(CO)cc2)cc1`, the composite z-score is 1.35 in test [1]; 0.0971 in test [3]; 0.329 in test [4]; 0.732 in test [5]; -0.0738 in [6]; 0.0856 in test [7]. The composite z-score is -0.417 in test [8], 1.24 in [9] and 0.134 in [10]. The z-score in test [2] is -1.14.
In the case of `CCCCC(O)C1C=CC2C(=O)N(c3ccccc3)C(=O)C2N1Nc1ccccc1F` (stereo not given), the composite z-score was 0.392 in [1]; 0.22 in test [3]; 1.48 in test [4]; -0.124 in test [5]; 0.241 in test [6]; 0.261 in test [7]. For the same compound, the composite z-score in [8] was determined as 1.87; in test [9], 1.21; in [10], 3.13. The same compound yielded a z-score in test [2] of -0.472.
